For ten compounds, growth inhibition results are on record in PubChem BioAssay (NCI).

The nature of assay [1]: NCI Yeast Anticancer Drug Screen. Data for the rad50 strain (AID 155).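 Note: 0% = growth of vehicle-only cultures of the same strain.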 Conditions: S. cerevisiae rad50 strain growth inhibition, active compounds read high. The procedure, abridged: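 DNA repair mutant yeast, compound exposure, growth read-out; inhibition is taken relative to vehicle.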
Assay [2] is described as follows: NCI Yeast Anticancer Drug Screen. Data for the mec2-1 strain (AID 157). Conditions: S. cerevisiae mec2-1 strain, active compounds read high. In a few lines: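 Compounds were applied to mec2-1 yeast cells. Their growth was then compared with that of vehicle-treated cultures to give growth inhibition.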
A short description of assay [3]: NCI Yeast Anticancer Drug Screen. Data for the sgs1 mgt1 strain (AID 161).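 Note: 0% = growth of cultures given vehicle only.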 Conditions: S. cerevisiae sgs1 mgt1 strain, active compounds read high. The procedure, abridged:
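This yeast growth screen uses a strain with defined DNA-repair lesions; compound-treated growth is compared with vehicle-treated growth.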

The nature of assay [4]: NCI Yeast Anticancer Drug Screen. Data for the cln2 rad14 strain (AID 165).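 Note: 0% = growth equal to vehicle treated cultures.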 Conditions: S. cerevisiae cln2 rad14 strain, active compounds read high. The procedure, abridged: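 Strain: cln2 rad14 yeast, altered in cell cycle control and DNA damage repair. Read-out: growth inhibition vs vehicle.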
The nature of assay [5]: NCI Yeast Anticancer Drug Screen. Data for the bub3 strain (AID 167). Conditions: S. cerevisiae bub3 mutant strain, active compounds read high. In a few lines:
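In this screen, a yeast mutant lacking normal mitotic checkpoint function is challenged with compound. Relative growth versus vehicle gives the inhibition value.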

A short description of assay [6]: NCI Yeast Anticancer Drug Screen. Data for the mlh1 rad18 strain (AID 175). The following applies: S. cerevisiae mlh1 rad18 strain growth inhibition, active compounds read high. The procedure, abridged:
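A repair-deficient yeast strain is exposed to test compound, and growth is scored relative to vehicle-treated controls.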

The mark [7] stands for this setting: at 5.0 µM (retest, dose inferred, filed as 0.5).
[8] abbreviates: at 50.0 µM (retest, dose inferred, filed as 5.0).

Compounds without any hit were thinned out: in the full panel of roughly 79,000, 15% have a hit. Unmarked numbers belong to inactive results. The source made the active and inactive calls. Cut-off read from the data, not from the text of the source: active = growth inhibition above about 70%; inactive = the rest.

On to `Oc1cc2c(cc1C(c1ccc(F)cc1)N1CCCCC1)OCO2` (stereo not given), for which the growth inhibition in assay [1] (setting [7]) was -1%; in assay [1] (setting [8]), 76% (active); in assay [1] (at 50.0 µM) it was 63%; in assay [2] (setting [7]), -5%; in assay [2] (setting [8]) it was 73% (active); in assay [2] (at 50.0 µM) it was 64.4%. Also, the growth inhibition in assay [3] (setting [7]) was 6%; in assay [3] (setting [8]) it was 77% (active); in assay [3] (at 50.0 µM), 85.5% (active); in assay [4] (setting [7]), -4%; in assay [4] (setting [8]) it was 39%; in assay [4] (at 50.0 µM) it was 54.9%. Also, the growth inhibition in assay [5] (setting [7]) is -8%; in assay [5] (setting [8]), 54%; in assay [5] (at 50.0 µM) it was 84.4% (active); in assay [6] (setting [7]), -1%; in assay [6] (setting [8]), 88% (active); in assay [6] (at 50.0 µM) it was 59.3%.

`CCc1nc(N)nc(N)c1-c1ccc(NCCc2ccccc2)c([N+](=O)[O-])c1`: the growth inhibition was 13% in assay [1] (setting [7]); 16% in assay [1] (setting [8]); 25.9% in assay [1] (at 50.0 µM); 9% in assay [2] (setting [7]); 8% in assay [2] (setting [8]); -2.75% in assay [2] (at 50.0 µM). Moreover, the growth inhibition was 17% in assay [3] (setting [7]); 19% in assay [3] (setting [8]); 5.15% in assay [3] (at 50.0 µM); 7% in assay [4] (setting [7]); 6% in assay [4] (setting [8]); 9.75% in assay [4] (at 50.0 µM). Also, the growth inhibition in assay [5] (setting [7]) was 13%; in assay [5] (setting [8]), 15%; in assay [5] (at 50.0 µM) it was 14.4%; in assay [6] (setting [7]), 7%; in assay [6] (setting [8]), 19%; in assay [6] (at 50.0 µM) it was 24.9%.

Consider `O=C(Nc1cccc2ccccc12)OCC1CCc2ccccc2C1` (stereo not given), for which the growth inhibition in assay [1] (setting [7]) was -1%; in assay [1] (setting [8]), 6%; in assay [1] (at 50.0 µM), 12.9%; in assay [2] (setting [7]), -6%; in assay [2] (setting [8]), 2%; in assay [2] (at 50.0 µM), 22.6%. For the same compound, the growth inhibition was -4% in assay [3] (setting [7]); 17% in assay [3] (setting [8]); 54.2% in assay [3] (at 50.0 µM); -8% in assay [4] (setting [7]); -9% in assay [4] (setting [8]); 9.25% in assay [4] (at 50.0 µM). For the same compound, the growth inhibition was -2% in assay [5] (setting [7]); 29% in assay [5] (setting [8]); 72.2% (active) in assay [5] (at 50.0 µM); -5% in assay [6] (setting [7]); 27% in assay [6] (setting [8]); 31.1% in assay [6] (at 50.0 µM).

For `Nc1ccccc1Sc1ccccc1`, the growth inhibition was 36% in assay [1] (setting [7]); 58% in assay [1] (setting [8]); 83.2% (active) in assay [1] (at 50.0 µM); 26% in assay [2] (setting [7]); 61% in assay [2] (setting [8]); 77.3% (active) in assay [2] (at 50.0 µM). Besides, the growth inhibition in assay [3] (setting [7]) is 46%; in assay [3] (setting [8]) it was 66%; in assay [3] (at 50.0 µM), 62.5%; in assay [4] (setting [7]) it was 29%; in assay [4] (setting [8]) it was 47%; in assay [4] (at 50.0 µM) it was 83.2% (active). Besides, the growth inhibition in assay [5] (setting [7]) was 37%; in assay [5] (setting [8]), 73% (active); in assay [5] (at 50.0 µM), 64.5%; in assay [6] (setting [7]) it was 35%; in assay [6] (setting [8]), 78% (active); in assay [6] (at 50.0 µM) it was 71% (active).

As for `CC[O-].CC[O-].[O-]c1ccccc1C=Nc1ccccc1.[O-]c1ccccc1C=Nc1ccccc1.[Ti+4]`, the growth inhibition in assay [1] (setting [7]) is 23%; in assay [1] (setting [8]), 23%; in assay [1] (at 50.0 µM) it was 50.5%; in assay [2] (setting [7]) it was 22%; in assay [2] (setting [8]) it was 22%; in assay [2] (at 50.0 µM) it was 14.8%. The growth inhibition in assay [3] (setting [7]) is 12%; in assay [3] (setting [8]), 12%; in assay [3] (at 50.0 µM) it was 19.8%; in assay [4] (setting [7]), 13%; in assay [4] (setting [8]), 13%; in assay [4] (at 50.0 µM), 29.9%. Further, the growth inhibition is 12% in assay [5] (setting [7]); 12% in assay [5] (setting [8]); 19.9% in assay [5] (at 50.0 µM); 23% in assay [6] (setting [7]); 23% in assay [6] (setting [8]); 19.9% in assay [6] (at 50.0 µM).

As to `COC(=O)c1cn(NS(=O)(=O)c2ccc(OC)cc2)cc1C(=O)OC`, the growth inhibition in assay [1] (setting [7]) is -6%; in assay [1] (setting [8]) it was 8%; in assay [1] (at 50.0 µM) it was 16.4%; in assay [2] (setting [7]), -5%; in assay [2] (setting [8]), 4%; in assay [2] (at 50.0 µM) it was 6.65%. Besides, the growth inhibition in assay [3] (setting [7]) was -6%; in assay [3] (setting [8]) it was 14%; in assay [3] (at 50.0 µM) it was 29.8%; in assay [4] (setting [7]) it was -1%; in assay [4] (setting [8]), 0%; in assay [4] (at 50.0 µM), 33.9%. Besides, the growth inhibition in assay [5] (setting [7]) is -5%; in assay [5] (setting [8]) it was 8%; in assay [5] (at 50.0 µM), -1.9%; in assay [6] (setting [7]) it was -5%; in assay [6] (setting [8]), 6%; in assay [6] (at 50.0 µM), 20.9%.

In the case of `COC(=O)C1=CCC[C@H]2C1(C)CCC(C)C21CC(c2ccoc2)OC1=O` (stereo not given in full), the growth inhibition is -8% in assay [1] (setting [7]); 75% (active) in assay [1] (setting [8]); 50.5% in assay [1] (at 50.0 µM); 8% in assay [2] (setting [7]); 85% (active) in assay [2] (setting [8]); 55.6% in assay [2] (at 50.0 µM). Moreover, the growth inhibition in assay [3] (setting [7]) was 10%; in assay [3] (setting [8]), 90% (active); in assay [3] (at 50.0 µM), 72.2% (active); in assay [4] (setting [7]) it was -16%; in assay [4] (setting [8]), 14%; in assay [4] (at 50.0 µM) it was 28.9%. Moreover, the growth inhibition in assay [5] (setting [7]) is -8%; in assay [5] (setting [8]) it was 83% (active); in assay [5] (at 50.0 µM), 67.2%; in assay [6] (setting [7]), 10%; in assay [6] (setting [8]) it was 87% (active); in assay [6] (at 50.0 µM), 76.2% (active).

As to `CSc1cc(Cl)c(C)cc1S(=O)(=O)NC(=O)Nc1ccc(Cl)cc1`, the growth inhibition in assay [1] (setting [7]) was 25%; in assay [1] (setting [8]), 97% (active); in assay [1] (at 50.0 µM), 99.1% (active); in assay [2] (setting [7]), 34%; in assay [2] (setting [8]), 99% (active); in assay [2] (at 50.0 µM), 99% (active). Moreover, the growth inhibition in assay [3] (setting [7]) is 24%; in assay [3] (setting [8]), 97% (active); in assay [3] (at 50.0 µM) it was 99.5% (active); in assay [4] (setting [7]), 45%; in assay [4] (setting [8]), 97% (active); in assay [4] (at 50.0 µM) it was 98.7% (active). The growth inhibition in assay [5] (setting [7]) is 35%; in assay [5] (setting [8]), 98% (active); in assay [5] (at 50.0 µM), 98.5% (active); in assay [6] (setting [7]), 29%; in assay [6] (setting [8]) it was 99% (active); in assay [6] (at 50.0 µM), 99.3% (active).

For `Cc1c(O)c(Br)c(C)c(O)c1Br` (tested in a mixture with another compound), the growth inhibition in assay [1] (setting [7]) was 0%; in assay [1] (setting [8]), 85% (active); in assay [1] (at 50.0 µM) it was 75.8% (active); in assay [2] (setting [7]), 21%; in assay [2] (setting [8]), 69%; in assay [2] (at 50.0 µM), 49.8%. The growth inhibition in assay [3] (setting [7]) was -2%; in assay [3] (setting [8]), 90% (active); in assay [3] (at 50.0 µM) it was 80.6% (active); in assay [4] (setting [7]), -2%; in assay [4] (setting [8]), 47%; in assay [4] (at 50.0 µM), 1.05%. In addition, the growth inhibition in assay [5] (setting [7]) is 1%; in assay [5] (setting [8]) it was 77% (active); in assay [5] (at 50.0 µM), 61.6%; in assay [6] (setting [7]), 8%; in assay [6] (setting [8]), 86% (active); in assay [6] (at 50.0 µM) it was 62.1%.

In the case of `COc1cccc(N2CCN(CC(O)COc3cc4c(c5c3CCCC5)CCCC4)CC2)c1` (stereo not given), the growth inhibition in assay [1] (setting [7]) is 17%; in assay [1] (setting [8]), 95% (active); in assay [1] (at 50.0 µM), 64.2%; in assay [2] (setting [7]), 20%; in assay [2] (setting [8]), 98% (active); in assay [2] (at 50.0 µM) it was 48.6%. Also, the growth inhibition in assay [3] (setting [7]) is 34%; in assay [3] (setting [8]), 95% (active); in assay [3] (at 50.0 µM) it was 62.5%; in assay [4] (setting [7]) it was 13%; in assay [4] (setting [8]), 94% (active); in assay [4] (at 50.0 µM), 58.8%. Further, the growth inhibition in assay [5] (setting [7]) is 12%; in assay [5] (setting [8]), 95% (active); in assay [5] (at 50.0 µM), 95% (active); in assay [6] (setting [7]) it was 12%; in assay [6] (setting [8]), 94% (active); in assay [6] (at 50.0 µM), 54%.
